Bioassay records deposited in PubChem by Center for Chemical Genomics, University of Michigan.
The sample as a whole holds a higher share of hits than the screen did.
Dicer inh: inhibitors of human Dicer processing of pre-microRNA | Q9UPY3 | cat-ELCCA pre-miR-21 Dicer processing, chemiluminescence; hits give high values | z-score at 25 µM | 47,000 compounds, 6% hits | AID 1347074; in the data active = z-score above about 3, passing the limit was not always enough;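 note: higher signal means more uncleaved substrate so more Dicer inhibition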
Numbers stand for hits; n = inactive.

SMILES	Dicer inh
COc1ccc(OC)c(CNc2nc3ccccc3n2C)c1	n
COc1ccc(Nc2cc(C)nc(N3CCOCC3)n2)cc1	6.7
S=C(N/N=C\c1cccc2ccccc12)Nc1cccc(Cl)c1Cl	3.8
CS(=O)(=O)Nc1ccc2[nH]c(=O)[nH]c2c1	n
CCOC(=O)/C(C#N)=C(\Nc1ccccc1Cl)SC	n
Cc1cccn2cc(-c3cccc(S(=O)(=O)N4CCCC(C)C4)c3)nc12 (stereo not drawn)	n
Cc1nnc2c(N3CCN(Cc4ccccc4)CC3)nc3ccccc3n12	n
Cn1c(=O)c2c3oc(-c4ccc([N+](=O)[O-])cc4)nc3c(=O)n(-c3ccccc3)c2n(C)c1=O	n
CCOC(=O)Nc1ccc2c(c1)N(C(=O)NC)c1ccccc1CC2	3.5
Nc1cccc(CCc2nc3cc4ccccc4cc3[nH]2)c1	6.9
O=C(CSc1nc2ccccc2nc1N1CCOCC1)NC1CCCC1	n
CC(C)OC(=O)Cn1c(=O)oc2ccccc21	4
Cc1ccc(O)c(-c2cc(C(F)(F)F)[nH]n2)c1	4.1
O=[N+]([O-])c1cc(C(F)(F)F)ccc1Oc1ccc(F)cc1	n
CCn1ncc(CN(C)C(=O)c2cnn3c(C(F)F)cc(-c4ccccc4)nc23)c1C	n
O=C1CC(c2ccccc2)CC(=O)N1c1ccccc1	n
CC(C)c1ccc(NC(=S)NN)cc1	n
N=C(N)c1ccc(Cl)cc1	3.74
O=C(CC(SCc1ccco1)c1ccc(Cl)cc1)c1cccs1 (stereo not drawn)	n
Nc1ncnc2nc(SCc3ccc4nsnc4c3)[nH]c12	n
N#Cc1c(C(F)(F)F)cc(-c2ccccc2)nc1SCC(N)=O	n
O=C(O)C1=C(C(=O)NC2CCCc3ccccc32)SCCS1 (stereo not drawn)	n
O=C1CC(NCc2ccc(Cl)cc2)C(=O)N1c1ccc(Br)cc1 (stereo not drawn)	n
Cc1cc(NC(=O)/C(C#N)=C/N(C)C)no1	n
Cc1cc2n(n1)C(/C=C\c1ccccc1)Nc1c(C)cccc1-2 (stereo not drawn)	6
SMILES	Dicer inh
Cc1ccc(C2Nc3ccccc3NC3=C2C(=O)CC(c2cccs2)C3)cc1 (stereo not drawn)	3.24
Cn1nccc1NC(=O)CSCC(=O)O	n
CC1CN(C2=NCCN2S(=O)(=O)c2ccc(Cl)cc2)CC(C)O1 (stereo not drawn)	n
CC1CC(C)CN(S(=O)(=O)c2cc(Cl)c(Oc3ccc([N+](=O)[O-])cc3Cl)c(Cl)c2)C1 (stereo not drawn)	n
COc1cccc(C2C(C(=O)OC(C)C)=C(C)NC3=C2C(=O)CC(c2ccccc2)C3)c1OC (stereo not drawn)	7.57
COC(=O)C(CCSC)NS(=O)(=O)c1cc(C(F)(F)F)cc(C(F)(F)F)c1 (stereo not drawn)	4.8
Cn1c2c(c(=O)[nH]c1=O)C(c1ccc(Br)cc1)C1=C(N2)c2ccccc2C1=O (stereo not drawn)	n
CCCc1n(CC(O)COc2ccccc2)c2ccccc2[n+]1C (stereo not drawn)	n
CC(=O)Oc1ccc2c(=O)c(-c3nc4ccccc4n3C)c(C)oc2c1	n
CSc1nc2c(Cl)cccc2c2c1c(=O)n(Cc1ccc(Cl)cc1)n2C	n
O=C(c1nc2ncccn2n1)N1CCN(c2ccc(F)cc2)CC1	n
CC1(C)CC(=O)C(C(C2=C(O)CC(C)(C)CC2=O)c2cc(Br)ccc2O)C(=O)C1 (stereo not drawn)	n
Cc1ccc(-c2noc(CSc3nc4ccc(C)cc4[nH]3)n2)cc1	n
Cc1c(C)c(NC(=O)/C=C/C(=O)O)c(C)c(C)c1NC(=O)/C=C/C(=O)O	3.5
COCCOC(=O)C1=C(C)NC2=C(C(=O)CCC2)C1c1ccc(OC)cc1 (stereo not drawn)	n
CC1=CCC2C(=O)N(c3ccc(C(=O)OCC(=O)c4ccc(Br)cc4)cc3)C(=O)C2C1 (stereo not drawn)	n
CSC1=N/C(=C\N(C)C)C(=O)N1CCOc1ccc(Cl)cc1	3.3
CSc1nc2c(Cl)cccc2c2c1c(=O)[nH]n2C	3.57
O=[N+]([O-])c1cccc2cn[nH]c12	n
CS(=O)(=O)n1nc(-c2ccco2)nc1SCc1ccccc1	n
Cc1ncc(S(=O)(=O)C(C)(C)C)c(N)n1	n
CCOC(=O)c1c(NC(=S)N2CCCCC2)sc2c1CCN(C(=O)OCC)C2	n
Cc1ccc(S(=O)(=O)NCc2cccnc2)c(C)c1	n
COc1ccc(C2SCC(=O)N2CCc2ccc(OC)c(OC)c2)c(OC)c1 (stereo not drawn)	n
Cc1cccc2c1N[C@H](c1ccc(C(=O)O)cc1)C1CC=CC21 (stereo partly drawn)	n
SMILES	Dicer inh
CCN1CCN(c2oc(COc3ccc(C)cc3)nc2C#N)CC1	n
COc1ccc(O)c(C2=NN3C(C2)c2cc(Br)ccc2OC3c2ccncc2)c1 (stereo not drawn)	13.1
Cc1ccc(C2CC(C(F)(F)F)n3ncc(C(=O)Nc4ccc5c(c4)OCO5)c3N2)cc1 (stereo not drawn)	n
COc1ccc(-n2c(/C=C/N(C)C)c([N+](=O)[O-])c3ccc(O)c(CN(C)C)c32)cc1	3.5
CCOC(=O)OC(C)OC1=C(C(=O)Nc2ccccn2)N(C)S(=O)(=O)c2ccccc21 (stereo not drawn)	n
CCCCCCCNC1CC(=O)N(c2ccc(Cl)cc2)C1=O (stereo not drawn)	n
Cc1ccc(NC(=S)Nc2ccc(C)c(C)c2)cc1C	n
NCCCC(O)(P(=O)(O)O)P(=O)(O)O	n
CC(=O)c1ccc2c(c1)N(CCCN1CCC(CCO)CC1)c1ccccc1S2	n
O=C1/C(=C/c2ccsc2)CC/C1=C\c1cccs1	n
COc1ccc(NS(=O)(=O)c2ccc(N)cc2)cc1	n
COCCOc1cc2nc[nH]c(=O)c2cc1OCCOC	n
CCCS(=O)(=O)c1cc2cc(Cl)ccc2oc1=O	n
COc1ccc(-c2nn3c(Cc4ccccc4)nnc3s2)cc1	n
S=c1nc[nH]c2c1nnn2Cc1ccccc1	n
Cc1onc(-c2c(Cl)cccc2Cl)c1NC(=O)NCC(c1ccc[nH]1)C(F)(F)F (stereo not drawn)	n
Cc1sc2c(c1C)C(O)=C(C(=O)Nc1ccc(OC(F)(F)F)cc1)S(=O)(=O)N2C	n
NS(=O)(=O)c1ccc(CCNS(=O)(=O)c2ccccc2)cc1	n
COCCOC(=O)C1=C(C)NC2=C(C(=O)CC(c3cccs3)C2)C1c1cccs1 (stereo not drawn)	n
COc1cc(C2C3=C(CCCC3=O)N(CC(=O)O)C3=C2C(=O)CCC3)cc(Br)c1OC	n
Cc1ccc(C)n1CCN1CCN(C(=O)CSc2nc3ccccc3nc2N2CCOCC2)CC1	3
O=c1cc(-c2cc(Br)cc3c2OCOC3)oc2ccccc12	3.49
CCCc1[nH]c(Br)nc1-c1ccccc1	n
O=C(Oc1ccccc1N1CCOCC1)c1cccnc1Oc1ccccc1	n
O=C(OCC1CC(c2ccccc2)=NO1)c1cccc(C(=O)OCC2CC(c3ccccc3)=NO2)n1 (stereo not drawn)	n
C=CNC(=S)NNC(=O)COc1ccccc1	n
CC1=C(C(=O)OC(C)C)C(c2coc3ccccc3c2=O)C2=C(CC(c3cccs3)CC2=O)N1 (stereo not drawn)	3.3
CCN1C(=O)C2(/C(=C(/O)c3ccc(Cl)cc3)C(=O)C(=O)N2CCN2CCOCC2)c2ccccc21 (stereo not drawn)	n
